# Data reported in PubChem BioAssay (NCATS).
# Values without a mark were called inactive. Records with an inconclusive call do not appear. Entries that show only a call come without a potency. Active and inactive are the calls of the source. Unless noted, calls follow the shape of the dose curve; as a rule, active = well fitted curve in the direction sought with a large enough effect; inconclusive = small, poorly fitted or top-dose-only effect, or another doubt; inactive = no such curve, though single readings can be large; an effect the other way counts as inactive or inconclusive.
# Tests used:
# [1] = system: Zika virus NS2B-NS3 protease; test: Primary screen GU AMC qHTS for Zika virus inhibitors (AID 1347154); also: nearly all actives have a fitted effect of over 70% in size
# Method in brief: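 Fluorogenic AMC-substrate cleavage by noncovalent NS2B-NS3 protease complex (25 nM, pH 8.0 Tris buffer with Tween 20) followed for 15 minutes at room temperature (~20% conversion). Percent inhibition from ex340/em450 signal change, fitted by 4-parameter Hill equation.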
# [2] = system: Zika virus NS2B-NS3 protease (linked construct); test: Primary screen NINDS Rhodamine qHTS for Zika virus inhibitors (AID 1347160); also: nearly all actives have a fitted effect of over 55% in size
# Method in brief: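 Aprotinin served as in-plate control. Conditions: 25 nM linked NS2B-NS3, pH 8.0 Tris buffer, titrated compounds, 15 min preincubation and 15 min reaction with 1.5 microM Rhod110 substrate at room temperature.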
# [3] = OV-KATE Cancer Cell Toxicity qHTS against the NCATS CANVASS Library (AID 1347345)
# Method in brief: (§1)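 Step one: seed 1000 cells per well. Step two: incubate 4 h. Step three: add test compounds in 11 concentrations. Step four: culture 72 h, then add CellTiter-Glo and record luminescence after 15min.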
# [4] = UWB1.289 Cancer Cell Toxicity qHTS against the NCATS CANVASS Library (AID 1347347); also: potency is read from the fitted curve at half-maximal effect; nearly all actives have a fitted effect of over 60% in size
# Method in brief: as §1
# [5] = OV-SAHO Cancer Cell Toxicity qHTS against the NCATS CANVASS Library (AID 1347348); also: series mostly up to about 38 µM; nearly all actives have a fitted effect of over 55% in size
# Method in brief: as §1
# [6] = U-118MG Cancer Cell Toxicity qHTS against the NCATS CANVASS Library (AID 1347351); also: series mostly up to about 38 µM
# Method in brief: as §1
# [7] = UWB1.289-WTBRCA1 Cancer Cell Toxicity qHTS against the NCATS CANVASS Library (AID 1347354); also: potency is read from the fitted curve at half-maximal effect
# Method in brief: (§2)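 First, 1000 cells go into each well and rest for 4 hours. Next, an 11-point dilution range is pinned in. Plates then incubate 72 hours before CellTiter-Glo addition and luminescence reading.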
# [8] = HEK-293 Cancer Cell Toxicity qHTS against the NCATS CANVASS Library (AID 1347355); also: potency is read from the fitted curve at half-maximal effect; nearly all actives have a fitted effect of over 65% in size
# Method in brief: as §2
# [9] = HEK293 18hr Apoptosis Induction qHTS against the NCATS CANVASS Library (AID 1347357)
# Method in brief: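 HEK293 cells (500/well, DMEM + 10% FBS) treated with an 11-point series for 18 h at 37 degrees C. Caspase-3/7 activity read by Caspase-Glo luminescence after 15 min at room temperature.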
# [10] = HPAF-II 12hr Apoptosis Induction qHTS against the NCATS CANVASS Library (AID 1347358)
# Method in brief: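 Cells plated at 500 per well are dosed with compound and incubated 12 hours at 37 degrees C. Caspase-Glo 3/7 reagent is added and, after 15 min at room temperature, luminescence proportional to caspase activity is measured.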
# [11] = HEK293 24hr Apoptosis Induction qHTS against the NCATS CANVASS Library (AID 1347359)
# Method in brief: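 Caspase-3/7 activation measured as luminescence from the DEVD-based Caspase-Glo reagent, 15 min at room temperature, following 24-hour compound treatment of HEK293 cells.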
# [12] = HEK293 12hr Apoptosis Induction qHTS against the NCATS CANVASS Library (AID 1347361)
# Method in brief: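 HEK293 cells (500/well) were exposed to an 11-point qHTS concentration series for 12 hours at 37 degrees C. Caspase-3/7 activity was then read by DEVD-substrate luciferase luminescence after 15 min at room temperature.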
# [13] = system: NAD(P)H diaphorase (Clostridium kluyveri); test: Diaphorse counterscreen qHTS: Assay Interference Panel against the NCATS CANVASS Library (AID 1347362)
# Method in brief: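 Counterscreen for coupling-enzyme interference: resorufin fluorescence from resazurin/NADH turnover, read after 5 min at room temperature. Compounds were tested over an 11-point series after 15 min dark preincubation with diaphorase in PBS-Tween.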
# [14] = target: Luciferin 4-monooxygenase (Photinus pyralis) (UniProt P08659); test: Firefly luciferase counterscreen qHTS: Assay Interference Panel against the NCATS CANVASS Library (AID 1347363); also: series mostly up to about 57 µM
# Chain of Luciferin 4-monooxygenase (Photinus pyralis) (P08659 whole entry, looked up): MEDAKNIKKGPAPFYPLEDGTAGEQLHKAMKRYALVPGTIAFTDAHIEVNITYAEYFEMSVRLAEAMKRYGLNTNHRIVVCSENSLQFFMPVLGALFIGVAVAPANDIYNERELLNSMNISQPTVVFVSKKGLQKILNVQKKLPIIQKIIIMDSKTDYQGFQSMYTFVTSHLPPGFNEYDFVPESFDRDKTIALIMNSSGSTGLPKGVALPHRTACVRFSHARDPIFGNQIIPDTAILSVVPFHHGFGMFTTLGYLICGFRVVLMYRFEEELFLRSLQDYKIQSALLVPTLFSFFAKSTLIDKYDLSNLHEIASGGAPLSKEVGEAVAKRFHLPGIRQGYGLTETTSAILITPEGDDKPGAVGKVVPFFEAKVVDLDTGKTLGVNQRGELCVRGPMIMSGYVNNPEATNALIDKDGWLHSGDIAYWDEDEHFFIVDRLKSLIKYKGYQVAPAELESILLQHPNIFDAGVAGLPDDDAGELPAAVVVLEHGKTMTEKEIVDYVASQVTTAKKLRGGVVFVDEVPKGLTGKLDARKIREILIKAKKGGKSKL
# Method in brief: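 Luminescence inhibition readout: compounds (11-point qHTS) sat 15 min at room temperature with substrate mix (0.013 mM luciferin and ATP), then firefly luciferase was added and signal read 5 min later.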
# [15] = SDT Cancer Cell Toxicity qHTS against the NCATS CANVASS Library (AID 1347365); also: potency is read from the fitted curve at half-maximal effect; nearly all actives have a fitted effect of over 60% in size
# Method in brief: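 Cytotoxicity is measured from cellular ATP: compounds in an 11-point concentration series are pinned onto SDT cells, incubated 72 hr at 37C, then CellTiterGlo is added and luminescence read.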
# [16] = KB-3-1 Cancer Cell Toxicity qHTS against the NCATS CANVASS Library (AID 1347366); also: potency is read from the fitted curve at half-maximal effect; nearly all actives have a fitted effect of over 75% in size
# Method in brief: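 KB-3-1 cells (500/well) in DMEM with 10% FBS were exposed to compounds for 72 h at 37C. Viability was read by CellTiter-Glo luminescence.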
# [17] = G06 Cancer Cell Toxicity qHTS against the NCATS CANVASS Library (AID 1347368); also: potency is read from the fitted curve at half-maximal effect; nearly all actives have a fitted effect of over 60% in size
# Method in brief: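 Cells were plated at 500 per well, then compounds were added over an 11-point range. After 72 hr at 37C, CellTiterGlo was added and luminescence measured as ATP content.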
# [18] = MCF7 Cancer Cell Toxicity qHTS against the NCATS CANVASS Library (AID 1347369); also: series mostly up to about 46 µM
# Method in brief: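 MCF7 cells (500/well) were exposed 72 h at 37 °C to compounds in an 11-point series. Viability was read as ATP content by CellTiterGlo luminescence.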
# [19] = qHTS for ATAD5 Antagonist screened against the NCATS CANVASS Library (AID 1347370);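 also: HEK293T cells carrying an ATAD5 luciferase reporter co-treated with 10 µM 5-fluorouridine; series mostly up to about 46 µM; nearly all actives have a fitted effect of over 65% in size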
# Method in brief: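 Compounds (11-point) co-dosed with 10 µM 5-FUrd for 16 h at 37 °C onto HEK293T-ATAD5 luciferase reporter cells. Viability measured by CellTiter-Fluor fluorescence, then ATAD5 reporter signal by luminescence.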
# [20] = target: Nuclear receptor subfamily 1 group I member 3 (Homo sapiens) (UniProt Q14994); test: qHTS for Constitutive Androstane Receptor (CAR) Antagonist screened against the NCATS CANVASS Library (AID 1347372); also: potency is read from the fitted curve at half-maximal effect
# Chain of Nuclear receptor subfamily 1 group I member 3 (Homo sapiens) (Q14994 whole entry, looked up): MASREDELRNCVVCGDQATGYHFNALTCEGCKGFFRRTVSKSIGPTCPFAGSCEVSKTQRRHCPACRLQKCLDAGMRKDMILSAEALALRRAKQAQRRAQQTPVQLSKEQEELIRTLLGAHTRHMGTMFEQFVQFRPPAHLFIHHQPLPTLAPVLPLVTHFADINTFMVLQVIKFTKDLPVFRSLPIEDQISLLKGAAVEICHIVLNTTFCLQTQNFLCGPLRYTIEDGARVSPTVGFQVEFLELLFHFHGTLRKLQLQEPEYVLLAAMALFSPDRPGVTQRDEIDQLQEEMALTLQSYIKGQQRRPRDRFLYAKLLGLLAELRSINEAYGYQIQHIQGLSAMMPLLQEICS
# Method in brief: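 Antagonist mode: compound added alongside 50 nM CITCO to HepG2-hCAR-CYP2B6 reporter cells, 24hr at 37C. Viability by CellTiter-Fluor fluorescence, then CAR-driven luciferase by ONE-Glo luminescence.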
# [21] = target: Nuclear receptor subfamily 1 group I member 3 (Homo sapiens) (UniProt Q14994); test: qHTS for Constitutive Androstane Receptor (CAR) Agonist screened against the NCATS CANVASS Library (AID 1347373);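 also: every well also contained 1.5 µM PK11195 alongside the test compound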
# Method in brief: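 Cells were plated and allowed to attach for 4hr, then dosed with compound in an 11-point series alongside 1.5uM PK11195. After 24hr at 37C, viability was measured fluorometrically and CAR-driven CYP2B6 reporter luminescence was recorded.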
# [22] = qHTS for Hypoxia signaling pathway (HIF-1) antagonists against the NCATS CANVASS Library (AID 1347374); also: potency is read from the fitted curve at half-maximal effect; nearly all actives have a fitted effect of over 60% in size
# Method in brief: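 Antagonism scored as loss of CoCl2-driven (60 uM stock added) HRE beta-lactamase signal, read by CCF4 FRET at 460/530 nm. Compounds were tested in an 11-point series on ME-180 reporter cells for 17 hrs at 37C, with parallel CellTiter-Glo cytotoxicity.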
# [23] = DH5-alpha competent E. coli microbial cell viability qHTS against the NCATS CANVASS Library (AID 1347377); conditions: outcome: dose series up to 46.1 µM
# Method in brief: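 Bacteria were dispensed at 0.2 OD, then compounds were pin-transferred. Plates were incubated overnight at 37C, after which BacTiter-Glo was added and luminescence measured 20 min later.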
# [24] = qHTS for H2AX Agonists against the NCATS CANVASS Library (AID 1347378)
# Method in brief: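 CHO-K1 cells (1000/well, overnight at 37C) exposed to compounds at several concentrations for 3 hr at 37C, 0.76% DMSO final. Lysates read by TR-FRET (phospho-H2AX S139 Eu-cryptate antibody / H2AX-d2 antibody) after 24 hr at room temperature; 665/615 nm ratio.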
# [25] = qHTS for Inflammasome Signaling Inhibitors: IL-1-beta AlphaLISA screen against the NCATS CANVASS Library (AID 1347379);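 also: human THP-1 cells primed with LPS then triggered with ATP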
# Method in brief: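 Secreted IL-1B from human THP-1 cells quantified by AlphaLISA 16 hr after compound addition (final up to 57.5 uM). A 1 hr compound pretreatment preceded inflammasome activation with 250 ng/mL LPS plus 1.25 mM ATP (final).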
# [26] = qHTS for Antimalaria activity screened against the NCATS CANVASS Library (AID 1347380); also: potency is read from the fitted curve at half-maximal effect; nearly all actives have a fitted effect of over 40% in size
# Method in brief: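 Compounds are titrated over 11 concentrations onto Dd2 parasite cultures (0.3% parasitemia, 2.5% hematocrit). Growth over 72 h at 37C in low oxygen is measured as SYBR Green DNA fluorescence after lysis.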
# [27] = Inflammasome Signaling qHTS Counterscreen: IL-1-beta AlphaLISA counterscreen against the NCATS CANVASS Library (AID 1347381);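 also: cell-free check with purified IL-1β in medium and no THP-1 cells; series mostly up to about 57 µM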
# Method in brief: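 Purified IL-1-beta (4 pg/well) + compound, 11-pt conc. series; acceptor beads 6 ug/mL + biotin-Ab 0.6 nM final, 1 h RT; SA-donor 24 ug/ml final, 30 min dark RT; read ex 680/em 615.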
# [28] = Cytotoxicity qHTS for assessment of Hepg2 cells membrane integrity screened against the NCATS CANVASS Library (AID 1347387)
# Method in brief: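 Cells were seeded at 2000 per well and left overnight to attach. Compounds were pin-transferred to give 0.59 nM - 46 uM in an 11-point series and incubated 5 hr at 37C. CytoTox-ONE reagent was added and, after 10 min at room temperature, fluorescence (ex 560, em 590 nm) was read.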
# [29] = qHTS assay for small molecule disruptors of mitochondrial membrane potential screened against the NCATS CANVASS Library (AID 1347389)
# Method in brief: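 Mitochondrial depolarization in HepG2 cells is scored as a falling aggregate-to-monomer fluorescence ratio after 1 hr compound exposure and 30 min staining with Mito-MPS dye at 37C, each compound tested as an 11-point titration.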
# [30] = qHTS for activators of Nrf2/ARE signaling pathway screened against the NCATS CANVASS Library (AID 1347391); also: nearly all actives have a fitted effect of over 60% in size
# Method in brief: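 Beta-lactamase reporter signal, read as 460 and 530 nm emission under 405 nm excitation after 2 h CCF4 loading, reflected ARE activation in HepG2 cells treated 16 h with an 11-point series.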
# [31] = qHTS for activators of dead-cell proteases activity screened against the NCATS CANVASS Library (AID 1347392);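 also: luminescence from protease leaking out of membrane-damaged cells cleaving impermeant substrate; rising signal means more cytotoxicity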
# Method in brief: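 Luminescent dead-cell protease readout (AAF-aminoluciferin, 15 min, room temperature) after 5 h compound treatment of HepG2 cells (2000/well, pre-attached 18 h). Eleven concentrations.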
# [32] = Vero-766 cells viability qHTS against the NCATS CANVASS Library: Counterscreen for Zika virus inhibition assay (AID 1347394)
# Method in brief: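 Vero 766 cells (1000/well), without Zika virus, were exposed to compounds for 72 h at 37C. Viability was measured by CellTiter Glo luminescence. Media-only wells served as 100% inhibition.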
# [33] = Redox Reaction Profiling qHTS: Assay Interference Panel against the NCATS CANVASS Library (AID 1347401)
# Method in brief: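 Redox-cycling liability assessed as DTT-driven conversion of resazurin (5 uM, with 200 uM DTT, HEPES pH 7.3) to fluorescent resorufin. Fluorescence at 525/598 nm measured initially and after 15 min dark incubation.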
# [34] = qHTS for inhibitors of Rabies Virus screened against the NCATS CANVASS Library (AID 1347402; calls by dose curve; also: series mostly up to about 46 µM)
# [35] = Primary qHTS for small molecule stabilizers of the endoplasmic reticulum resident proteome: Secreted ER Calcium Modulated Protein (SERCaMP) assay (AID 1508630)
# Method in brief: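 The SH-SY5Y reporter protocol was run at 3 concentrations up to 38.3 uM (primary) or 11 concentrations (follow-up): 16 h compound, 100 nM thapsigargin for 4 h, then extracellular luciferase luminescence.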
# [36] = target: Glucocorticoid receptor (Homo sapiens) (UniProt P04150); test: GR-GFP Redistribution (AID 450;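 active = compounds whose dose series gives a full or clear partial fitted curve of increased nuclear translocation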; also: potency is read from the fitted curve at half-maximal effect); conditions: U2OS GR-GFP nuclear translocation, laser cytometry, 2 h
# Chain of Glucocorticoid receptor (Homo sapiens) (P04150 whole entry, looked up, the tested form may be a part): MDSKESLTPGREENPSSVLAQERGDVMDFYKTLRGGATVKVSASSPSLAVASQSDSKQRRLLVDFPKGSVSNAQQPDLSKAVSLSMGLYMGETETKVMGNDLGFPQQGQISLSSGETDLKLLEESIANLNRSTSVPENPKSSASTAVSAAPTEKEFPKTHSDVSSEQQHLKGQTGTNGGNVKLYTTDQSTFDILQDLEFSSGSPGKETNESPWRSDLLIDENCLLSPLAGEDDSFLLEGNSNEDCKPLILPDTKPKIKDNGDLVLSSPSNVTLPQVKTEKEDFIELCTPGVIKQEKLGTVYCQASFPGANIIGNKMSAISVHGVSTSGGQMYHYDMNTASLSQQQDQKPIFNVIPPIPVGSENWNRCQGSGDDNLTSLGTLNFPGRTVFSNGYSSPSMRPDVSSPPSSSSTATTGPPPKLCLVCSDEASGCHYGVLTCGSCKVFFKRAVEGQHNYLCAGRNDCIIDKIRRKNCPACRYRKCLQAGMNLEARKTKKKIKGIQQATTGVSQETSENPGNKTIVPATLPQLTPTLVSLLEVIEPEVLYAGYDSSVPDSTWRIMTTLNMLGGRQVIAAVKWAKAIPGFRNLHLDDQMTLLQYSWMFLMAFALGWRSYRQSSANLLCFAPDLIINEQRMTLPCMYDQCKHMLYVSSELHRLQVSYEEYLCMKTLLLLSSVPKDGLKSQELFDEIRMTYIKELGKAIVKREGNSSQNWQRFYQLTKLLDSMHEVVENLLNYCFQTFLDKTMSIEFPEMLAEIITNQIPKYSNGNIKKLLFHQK
# [37] = target: Glucocorticoid receptor (Homo sapiens) (UniProt P04150); test: GR-EFC Redistribution (AID 451; calls by dose curve; also: potency is read from the fitted curve at half-maximal effect); conditions: CHO-K1 GR-EFC translocation, beta-gal luminescence, 2 h
# Method in brief: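 Translocation of GR-ED fusion to nuclear EA restores b-gal, read by luminescence after 1 h room-temperature detection. Engineered CHO-K1 biosensor cells, 1,000/well, exposed 2 h at 37 C to titrations up to 46 uM final.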
# [38] = Cell Viability qHTS for small molecule stabilizers of the endoplasmic reticulum resident proteome (AID 1508629); conditions: cell viability counter-screen, 100 nM thapsigargin for final 4 h;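 also: potency is read from the fitted curve at half-maximal effect; compound exposure about 46 h in total before the viability read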
smiles,measurement,setting,value
C=C1[C@@H](C)[C@H]2[C@H](Cc3ccccc3)NC(=O)[C@]23OC(=O)/C=C/[C@H](O)CCC[C@@H](C)C/C=C/[C@H]3[C@@H]1O,Potency,[1],inactive
same,Potency,[2],inactive
same,Potency,[3],inactive
same,Potency,[4],5.94 µM (active)
same,Potency,[5],inactive
same,Potency,[6],inactive
same,Potency,[7],13.3 µM (active)
same,Potency,[8],9.35 µM (active)
same,Potency,[9],inactive
same,outcome,[10],inactive
same,Potency,[11],inactive
same,Potency,[12],inactive
same,outcome,[13],inactive
same,outcome,[14],inactive
same,Potency,[15],2.64 µM (active)
same,Potency,[16],4.69 µM (active)
same,Potency,[17],2.35 µM (active)
same,Potency,[18],inactive
same,Potency,[19],inactive
same,Potency,[20],8.31 µM (active)
same,outcome,[21],inactive
same,Potency,[22],2.11 µM (active)
same,outcome,[23],inactive
same,Potency,[24],inactive
same,Potency,[25],inactive
same,Potency,[26],4.2 µM (active)
same,outcome,[27],inactive
same,outcome,[28],inactive
same,Potency,[29],inactive
same,Potency,[30],inactive
same,Potency,[31],inactive
same,Potency,[32],13.2 µM (active)
same,Potency,[33],inactive
same,outcome,[34],inactive
same,Potency,[35],inactive
CCOc1cncc(/C=C/CCNC)c1,Potency,[1],inactive
same,Potency,[35],inactive
CN1[C@@H]2CC[C@H]1CC(OC(c1ccc(F)cc1)c1ccc(F)cc1)C2 (stereo partly specified),Potency,[36],> 46 µM
same,Potency,[37],> 46 µM
same,Potency,[1],inactive
same,Potency,[38],25.1 µM (active)
